The supplement of paper PMC7156485
A number with no mark means an inactive call.

Tested on: HCC1569
Experiment: H1.0 immunofluorescence intensity relative to DMSO (% of DMSO); higher = stronger H1.0 induction, active = 140 or more
Conditions: concentration: 10 µM; 24 h
In short: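 H1.0 nuclear intensity or cell number is stated as percent of the plate control, based on the median of replicates, and HCC1569 values were smoothed for positional effects. These came from HCC1569 and TDF cells treated with compounds at 10 µM for 24 h at 37 °C in triplicate, then fixed in 3.7% formaldehyde and stained with a rabbit anti-H1.0 antibody, an AlexaFluor 647 secondary and DAPI.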
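Further: TDF is a line of transformed human dermal fibroblasts of mesenchymal origin.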

Q: How did the H1.0 immunofluorescence intensity turn out when `CN(C)C(=O)Oc1cc(OC(=O)N(C)C)cc(C(O)CNC(C)(C)C)c1.Cl` (stereo unspecified) was run?
A: 101

Q: How did the H1.0 immunofluorescence intensity turn out when `CS(=O)(=O)O.O.Oc1ccc2c3c1OC1c4oc5ccccc5c4CC4(O)C(C2)N(CC2CC2)CCC314` (stereo unspecified) [Naltriben methanesulfonate hydrate] was run?
A: 119

Q: `CCCCCC1OC1CC=CCCCCCCCC(=O)O` (stereo unspecified) [Leukotoxin B (12,13-EODE)] was tested. Which H1.0 immunofluorescence intensity did it give?
A: 100

Q: `CN1C2CCC1CC(OC(=O)c1cc(Cl)cc(Cl)c1)C2` (stereo unspecified) [3-Tropanyl-3,5-dichlorobenzoate] was tested. Which H1.0 immunofluorescence intensity did it give?
A: 108

Q: With `COc1cc2c(cc1OC)C(C)NCC2` (stereo unspecified) [Salsolodine] as the compound, how does the H1.0 immunofluorescence intensity read?
A: 86.3

Q: For `Br.COC(=O)C1=CCCN(C)C1` [Arecoline hydrobromide], which H1.0 immunofluorescence intensity is on record?
A: 86.6

Q: For `Cc1cc(O)c2c(=O)c3c(O)cc(O)c4c5c(O)cc(O)c6c(=O)c7c(O)cc(C)c8c1c2c(c34)c(c78)c65` [Hypericin], which H1.0 immunofluorescence intensity is on record?
A: 94.4

Q: For `CCCN1CCOC2c3cc(O)ccc3OCC21.Cl` (racemic), which H1.0 immunofluorescence intensity is on record?
A: 96.5

Q: `NC(Cn1cc(I)c(=O)[nH]c1=O)C(=O)O` (stereo unspecified) [S-5-Iodowillardiine] was tested. Which H1.0 immunofluorescence intensity did it give?
A: 111

Q: Which H1.0 immunofluorescence intensity does the source give for `COc1ccc2c(c[n+](C)c3c4cc5c(cc4ccc23)OCO5)c1OC.[Cl-]` [Chelerythrine] here?
A: 96.2

Q: For `CCC1(C2OC(C3OC(O)(CO)C(C)CC3C)CC2C)CCC(C2(C)CCC3(CC(O)C(C)C(C(C)C(OC)C(C)C(=O)[O-])O3)O2)O1.[Na+]` (stereo unspecified) [Monensin], which H1.0 immunofluorescence intensity is on record?
A: 186 (active)

Q: For `CC(C)(C)c1o[nH]c(=O)c1CC(N)C(=O)O` (stereo unspecified), which H1.0 immunofluorescence intensity is on record?
A: 95

Q: `CCN1CC2(C)CCC(O)C34C5CC6C(OC)CC(O)(C(CC23)C14)C5C6O` (stereo unspecified) [Karakoline] was tested. Which H1.0 immunofluorescence intensity did it give?
A: 99.8

Q: `CCCCCC=CCC=CCCCCCCCC(=O)NCCO` [Anandamide (18:2,n-6)] was tested. Which H1.0 immunofluorescence intensity did it give?
A: 94.4

Q: `C[C@]12CC[C@@H](O)C[C@@H]1CC[C@@H]1[C@@H]2CC[C@]2(C)[C@@H](O)CC[C@@H]12` [5alpha-Androstane-3alpha,17beta-diol] was tested. Which H1.0 immunofluorescence intensity did it give?
A: 88.8

Q: With `NC(C(=O)O)c1cc(=O)[nH]o1` (racemic) as the compound, how does the H1.0 immunofluorescence intensity read?
A: 92.6

Q: For `c1cc2c(cc1C1OCC3C(c4ccc5c(c4)OCO5)OCC13)OCO2` (single isomer, unassigned; (-)) [(-)-Asarinin], which H1.0 immunofluorescence intensity is on record?
A: 88.6

Q: For `CS(=O)(=O)O.S=C=Nc1cccc(C2(N3CCCCC3)CCCCC2)c1` [Metaphit methanesulfonate], which H1.0 immunofluorescence intensity is on record?
A: 94.5

Q: With `CC12CCC3C(CC=C4CC(O)CCC43C)C1CCC2=O` (stereo unspecified) [Dehydroepiandrosterone] as the compound, how does the H1.0 immunofluorescence intensity read?
A: 93.6

Q: How did the H1.0 immunofluorescence intensity turn out when `O.O=P1(N(CCCl)CCCl)NCCCO1` (stereo unspecified) [Cyclophosphamide monohydrate] was run?
A: 103

Q: `Cl.O=C1CC2OCC=C3CN4CCC56c7ccccc7N1C5C2C3CC46` (stereo unspecified) was tested. Which H1.0 immunofluorescence intensity did it give?
A: 94.2

Q: For `CC(C)CC(NP(=O)([O-])OC1OC(C)C(O)C(O)C1O)C(=O)NC(Cc1c[nH]c2ccccc12)C(=O)[O-].[Na+].[Na+]` (stereo unspecified) [Phosphoramidon disodium], which H1.0 immunofluorescence intensity is on record?
A: 102

Q: For `CCn1cc(C(=O)[O-])c(=O)c2ccc(C)nc21.[Na+]` [Nalidixic acid sodium], which H1.0 immunofluorescence intensity is on record?
A: 92.4

Q: Which H1.0 immunofluorescence intensity does the source give for `CC(C)C1(NC(=O)C2C=C3c4cccc5[nH]cc(c45)CC3N(C)C2)OC2(O)C3CCCN3C(=O)C(Cc3ccccc3)N2C1=O` (stereo unspecified) [Ergocristine] here?
A: 90.3

Q: With `CCCCCC=CCC(C=CC=CCC=CCCCC(=O)O)OO` (stereo unspecified) as the compound, how does the H1.0 immunofluorescence intensity read?
A: 99.8

Q: Which H1.0 immunofluorescence intensity does the source give for `COC(=O)N1CCN(C(=O)Cc2ccc(Cl)c(Cl)c2)C(CN2CCCC2)C1.O=C(O)C=CC(=O)O` (stereo unspecified) here?
A: 95.7

Q: `BrC1C(Br)C(Br)C(Br)C(Br)C1Br` (stereo unspecified) was tested. Which H1.0 immunofluorescence intensity did it give?
A: 111

Q: `COc1ccc(C(=O)OC2CCC3(C)C4CCC5C6(O)CC(O)C7(O)C(CN8CC(C)CCC8C7(C)O)C6(O)CC53OC24O)cc1OC` (stereo unspecified) [Veratridine] was tested. Which H1.0 immunofluorescence intensity did it give?
A: 81.9

Q: Which H1.0 immunofluorescence intensity does the source give for `CC1C(=O)OC2CCN3CC=C(COC(=O)C(C)(O)C1(C)O)C23` (stereo unspecified) [Monocrotaline] here?
A: 90.2

Q: For `CCCCCC=CCC=CCC=CCC=CCCCC(=O)NC(C)CO` [(R)-Methandamide], which H1.0 immunofluorescence intensity is on record?
A: 100

Q: How did the H1.0 immunofluorescence intensity turn out when `CCCC(C)(COC(N)=O)COC(=O)NC(C)C` (stereo unspecified) [Carisoprodol] was run?
A: 106
